Assay outcomes: PubChem, National Center for Advancing Translational Sciences (NCATS)
This is a sample that favours compounds with a hit; in the whole collection about 19% have one here.
BCR signal inh: inhibitors of chronic active B-cell receptor signaling. ABC-DLBCL IkBa-CBG/CBR reporter, luminescence ratio, 4 h. Potency, µM (doses to about 46.1 µM), hits mostly inhibitors. 0.05% of 340,000 active. AID 493014; active = well fitted inhibition curve with a large enough effect in the signal ratio, with a control signal flat, not every such curve was filed as active; inconclusive = small, poorly fitted or top-dose-only effect, or effect the other way, or a change in a side signal; the % refers to the signal ratio
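Compounds up to 46 uM were incubated four hours with TMD8 cells whose green CBG68 luciferase is fused to IkappaBalpha; red CBR luminescence normalised the signal, and concentration-effect curves were fitted to fusion, red and ratio data.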
MCF10A rerep: induces DNA re-replication in MCF 10a normal breast cells | Potency, µM (doses to about 46.1 µM), most hits filed as activators | AID 624296 | 2.9% of 350,000 active | MCF 10A DNA re-replication, Hoechst nuclear intensity, 48 h; also: nearly all actives have a fitted effect of over 50% in size
TDP1 cell CPT: DT40-hTDP1 cell growth loss with CPT; chicken DT40 Tdp1-/-;hTDP1 cells + 20 nM CPT, ATP luminescence, 48 h; Potency, µM (highest dose often 46.2 µM), actives largely listed as inhibitors; 12% of 420,000 active; AID 686979; also: nearly all actives have a fitted effect of over 55% in size
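Cell growth measured by CellTiter-Glo luminescence after a minimum 48 h, 37 C compound exposure with 20 nM CPT in Tdp1-knockout DT40 cells stably expressing hTDP1, seeded 400/well; qHTS titration format.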
SW480 rereplic: inducers of DNA re-replication in SW480 colon cancer cells. SW480 DNA re-replication, Hoechst DNA content imaging, 48 h. Potency, µM (top dose mostly 46.1 µM), most hits filed as activators. 1.8% of 340,000 active; also: nearly all actives have a fitted effect of over 55% in size
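SW480 cells exposed to compounds for 48 hr at 37 C, 5% CO2, then Hoechst-stained 40 min. Nuclear DNA content imaged by fluorescence scanning (405 nm excitation, 500-530 nm emission); re-replication scored as increased high-intensity nuclei.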
IL-1B inflam inh: inhibitors of inflammasome signaling (IL-1 beta secretion); 4.7% of 360,000 active; activity change, % at 57.5 µM; THP-1 LPS/ATP IL-1B secretion, AlphaLISA, 16 h; active compounds read low; in the data active = activity change below about -50%; inconclusive = mostly about -30% to -49%
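THP-1 cells pretreated 1 hr with compounds (up to 57.5 uM final), then stimulated with LPS (250 ng/mL final) plus ATP (1.25 mM final); secreted IL-1B measured by AlphaLISA after 16 hr, decreased signal indicating inhibition.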
TDP1 cell noCPT: qHTS for Inhibitors of human tyrosyl-DNA phosphodiesterase 1 (TDP1): qHTS in cells in absence of CPT; 15% of 420,000 active; DT40 Tdp1-/- hTDP1 cells, no CPT, ATP luminescence, 48 h; Potency, µM (top dose mostly 46.2 µM), most hits filed as inhibitors; also: nearly all actives have a fitted effect of over 55% in size
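Growth kinetics read by CellTiter-Glo luminescence after ≥48 hr at 37 °C. Cells: DT40 Tdp1-/- stably carrying human TDP1, 400 per well, compound exposure in the absence of CPT (DMSO vehicle).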
Numbers stand for hits; 0 = inactive; ? = inconclusive; - = not tested or not shown; [ ] = remark or other dose. Unless noted, calls follow the shape of the dose curve; as a rule, active = well fitted curve in the direction sought with a large enough effect; inconclusive = small, poorly fitted or top-dose-only effect, or another doubt; inactive = no such curve, though single readings can be large; an effect the other way counts as inactive or inconclusive.

SMILES | BCR signal inh | MCF10A rerep | TDP1 cell CPT | SW480 rereplic | IL-1B inflam inh | TDP1 cell noCPT
CC1(C(=O)NS(=O)(=O)c2ccc(F)cc2F)CCN1C(=O)c1cccc(F)c1 (configuration not stated) | - | - | 0 | - | 0 | 0
C=C1C2CC[C@@]3(C)C(c4ccoc4)OC(=O)C[C@@]13OC1CC(OC(C)=O)C(C)(C)C(CC(=O)OC)[C@@]12C (some centres not stated) | - | - | 13µM | - | - | 12µM
CSCCC(C(=O)NCc1ccccc1)n1c(C2CCN(C(C)=O)CC2)nc2ccccc21 (configuration not stated) | - | - | ? | - | -52 | ?
c1ccc2c(c1)oc1c(Nc3ccc4c(c3)OCO4)ncnc12 | ? | 0 | 0 | 0 | 0 | 0
CCOc1ccc2nc(SCCNS(=O)(=O)c3ccccc3)sc2c1 | 0 | 0 | 0 | 0 | -68 | 16µM
COc1ccc2c(c1)C(=O)[C@@H](O)[C@H](c1ccc(OC)c(Br)c1)O2 | 0 | ? | 21µM | 12µM | 0 | ?
S=c1[nH]nc(-c2cc(-c3ccccc3)n[nH]2)n1/N=C/c1ccccc1 | 0 | ? | ? | ? | 0 | 0
OC(CNCCN1CCNCC1)Cc1ccccc1 (configuration not stated) | - | 0 | 0 | 0 | 0 | 0
O=C(c1ccccc1)c1ccc(N2CCN(C(=O)c3ccc(F)cc3F)CC2)c(F)c1 | - | - | 23µM | - | ? | ?
COCCn1cnnc1SCC(=O)Nc1ccc(Br)cc1F | 0 | 0 | 0 | 0 | 0 | 0
COc1ccc(C(=O)N2CCC3(CCCN(Cc4ccncc4)C3)CC2)cc1 | - | - | 0 | - | - | ?
CCN(CC)CCN(C(=O)c1ccc2c(c1)CCCC2)c1nc2ccc(F)cc2s1 | ? | 0 | ? | 0 | ? | ?
CC(=O)c1c(C(C)=O)c(C)n(-c2nc(-c3ccccc3)c(C)s2)c1C | ? | 0 | ? | 0 | 0 | 13µM
COc1ccc(CC(=O)Nc2cccc(S(=O)(=O)N3CCCCCC3)c2)cc1OC | 0 | 0 | 6.5µM | 0 | 0 | 7.3µM
Cc1ccc(Cl)cc1NC(=O)COC(=O)c1ccccc1O | 0 | 0 | 0 | 0 | 0 | 0
COc1cccc(C2=CC(c3ccccc3F)n3ncc(C(=O)Nc4ccc(C)cc4)c3N2)c1 (configuration not stated) | ? | - | ? | - | - | 16µM
CC1CCCN(S(=O)(=O)c2cccc(C(=O)NCC3CCCO3)c2)C1 (configuration not stated) | 0 | 0 | 0 | 0 | 0 | 0
CCOCCC(=O)Nc1ccc2c(c1)c(=O)n(C)n2CC=C(C)C | - | - | 5.2µM | - | 0 | 2.9µM
CC(=O)c1ccc(NC(=O)CCOc2cc(C)ccc2C)cc1 | 0 | 0 | ? | 0 | 0 | ?
O=c1c(Br)c(Br)cnn1-c1ccccc1 | ? | ? | 4.11µM | 0 | -106.1 | 3.66µM
CCc1nc2c(OCc3ccc(Cl)cc3)cccn2c1N(C)C(=O)c1cccs1 | - | - | ? | - | 0 | ?
COc1ccccc1NC(=O)N1CC(=O)Nc2sc3c(c2C1c1ccccc1)CCCC3 (configuration not stated) | - | - | 23µM | - | - | 18µM
CCOCCCN1C(=O)CN(C2CCCCCC2)C(=O)C1c1ccc(OC)cc1 (configuration not stated) | 0 | 0 | 7.9µM | 0 | 0 | ?
N#C/C(=C\c1ccc(-c2cccc([N+](=O)[O-])c2)o1)c1nnc(N2CCOCC2)n1-c1ccccc1 | 0 | - | - | - | - | -
CCCCC1S/C(=N/N=C/c2ccco2)NC1=O (configuration not stated) | 0 | 0 | 16µM | 0 | 0 | ?
CCOC(=O)N1CCN(C(=O)CS(=O)(=O)c2cn(Cc3ccccc3Cl)c3ccccc23)CC1 | 0 | 0 | ? | 0 | 0 | ?
CC(C)(C)c1ccc(CC(=O)N2CCC2(C)C(=O)Nc2ccc3[nH]ncc3c2)cc1 (configuration not stated) | - | - | 15µM | - | 0 | 9.2µM
